Measurements as given in PubChem BioAssay (Tox21).
Records with an inconclusive call do not appear. Values without a mark were called inactive. Calls follow the shape of the full dose curve.

experiment: p53 small molecule agonists, cell-based qHTS assay: qHTS cell viability counter screen (AID 1963581); conditions: p53RE-bla HCT-116 viability, ATP luminescence, 16 h; series mostly up to 66 µM; activity change, negative = cytotoxicity: at the top concentration; also: nearly all actives have a fitted effect of over 45% in size
From the text: National Center for Advancing Translational Sciences [NCATS]
Division of Preclinical Innovation [DPI]
U.S. Environmental Protection Agency [EPA]
National Institutes of Environmental Health Sciences [NIEHS]
National Toxicology Program [NTP]
U.S. Food and Drug Administration [FDA]
p53, a tumor suppressor protein, is activated following cellular insult, including DNA damage and other cellular stresses. The activation of p53 regulates cell fate by inducing DNA repair, cell cycle arrest, apoptosis, or cellular senescence. The activation of p53, therefore, is a good indicator of DNA damage and other cellular stresses. The CellSensor p53RE-bla HCT-116 cell line (Invitrogen) contains a stably integrated beta-lactamase reporter gene under control of the p53 response elements. The activation of the reporter gene under culture conditions can be detected by fluorescence intensity. This cell line was used to screen the Tox21 compound library in a 1536-well plate format and to identify agonists that activate the p53 signaling pathway. The cytotoxicity of the Tox21 compound library against the p53 RE-bla HCT-116 cell line was tested in parallel by measuring the intra cellular ATP content in the same wells.
Tox21 Assay Protocol Summary:
The p53RE-bla cells were dispensed at 4,000 cells/5 ul/well in 1536-well black wall/clear bottom plates using a Multidrop dispenser. After the assay plates were incubated at a 37 C/5% CO2 incubator for 5 hours, 23 nL of compounds dissolved in DMSO, positive controls or DMSO only was transferred to the assay plate by a pin tool. The plates were incubated at 37 C for 16 hours. After 1 uL of LiveBLAzerTM B/G FRET substrate was added using a Flying Reagent Dispenser, the plates were incubated at room temperature for 2 hours, and fluorescence intensity was measured by an Envision plate reader. For cell viability readout that measures cytotoxicity, 4 ul/well of CellTiter-Glo reagent was added into the assay plates using a Flying Reagent Dispenser. After 30 min incubation at room temperature, the luminescence intensity in the plates was measured using a ViewLux plate reader.
% is scaled to controls: 0 for no effect and ±100 for the full control effect.

| Structure (SMILES) | activity change, negative = cytotoxicity |
| --- | --- |
| [O]=[Bi] | 5.64% [at 5.99 µM] |
| OCCC(F)(F)C(F)(F)C(F)(F)C(F)(F)C(F)(F)C(F)(F)C(F)(F)C(F)(F)F | -13.2% |
| CC1=C2[C@@H]([C@H](C)CC[C@H]2/C=C(\C)C(=O)O)[C@H](O)C1 | -3.66% |
| CCCCc1nc(Cl)c(CO)n1Cc1ccc(-c2ccccc2-c2nn[nH]n2)cc1 | -18.3% [at 30.3 µM] |
| CC(C)(C)NCCNC(C)(C)C | 1.35% |
| CCCn1cnc2c1c(=O)n(CCCCC(C)=O)c(=O)n2C | 0.474% [at 30.3 µM] |
| [Cu+] | -13.7% |
| O=C1C(=O)c2ccccc2C(O)=C1C1CCC(c2ccc(Cl)cc2)CC1 (stereo not given) | -18.9% [at 30.3 µM] |
| CCOc1cc(OCC)c(C(C)=O)cc1OCC | -4.13% |
| CCOC(=O)CC | 4.61% |
| CC(=O)CCCCn1c(=O)c2c(ncn2C)n(C)c1=O | 21.5% [at 30.3 µM] |
| CC(=O)CC(=O)Nc1ccc(C)cc1C | -1.31% |
| CCCCN(CCCC)CCCOC(=O)c1ccc(N)cc1 | 6.23% [at 30.3 µM] |
| O[C@@H](COc1cccc2ncccc12)CN1CCN(C2c3ccccc3[C@@H]3[C@H](c4ccccc42)C3(F)F)CC1 (stereo not given in full) | -5.79% [at 30.3 µM] |
| CCOc1nc2cccc(C(=O)O)c2n1Cc1ccc(-c2ccccc2-c2nn[nH]n2)cc1 | 1.52% [at 30.3 µM] |
| CCOC(=O)c1ccc(OC(=O)CCCCCN=C(N)N)cc1 | 5.95% [at 30.3 µM] |
| CCOC(=O)Cn1c(=O)sc2cccc(Cl)c21 | 16.6% |
| CCCCN(C)C | 18.9% |
| CCC(=O)c1c(O)cc(O)cc1O | -5.73% [at 30.3 µM] |
| CC(C)Nc1cccnc1N1CCN(C(=O)c2cc3cc(NS(C)(=O)=O)ccc3[nH]2)CC1 | -11% [at 30.3 µM] |

| Structure (SMILES) | activity change, negative = cytotoxicity |
| --- | --- |
| Cc1ccco1 | 7.65% |
| C/C(=C(\CCOP(=O)(O)O)SC(=O)c1ccccc1)N(C=O)Cc1cnc(C)nc1N | 10.8% [at 5.99 µM] |
| CC(C)=CCOC(=O)c1ccccc1 | 6.73% |
| CC(C)(C(=O)c1cccnc1)c1cccnc1 | -3% [at 30.3 µM] |
| CN1C(=O)N(c2ccccc2Br)Cc2cnc(Nc3ccc4c(c3)OCC(CO)O4)nc21 (stereo not given) | 12.3% |
| COc1ncnc(NS(=O)(=O)c2ccc(N)cc2)c1OC | -16.9% [at 30.3 µM] |
| CN1C(=O)N(C)C(O)C1O (stereo not given) | 1.35% |
| CCn1cc(C(=O)O)c(=O)c2cc(F)c(N3CCNCC3)nc21 | -0.578% [at 30.3 µM] |
| O=C(O)c1cccc(C(=O)O)c1C(=O)O | -5.97% |
| CC/C(=C\C(=N/O)C(N)=O)C(C)[N+](=O)[O-] (stereo not given) | -20.5% |
| CCCCCCC(O)CO (stereo not given) | 0.23% |
| Cc1c(N=C=O)cccc1N=C=O | 0.58% |
| COc1ccc(C(C)=O)cc1 | 14.8% |
| CCCCCCCCCCCCCCCCCO | 17.8% [at 13.5 µM] |
| COc1ccccc1NC(=O)c1cc2ccccc2cc1O | -15.1% |
| Cc1ccc(O)cn1 | -7.35% |
| O=C(c1ccc(F)cc1)C1CCN(CCn2c(=O)[nH]c3ccccc3c2=O)CC1 | -22.7% [at 30.3 µM] |
| C=C/C(C)=C/C/C=C(\C)CCC=C(C)C | -9.17% |
| CC[C@@H](CO)NCCN[C@@H](CC)CO | -13.7% [at 30.3 µM] |
| Cc1nc2n(c(=O)c1CCN1CCC(c3noc4cc(F)ccc34)CC1)CCCC2 | -13.8% [at 30.3 µM] |
